Laboratory results published in PubChem BioAssay (NCATS).
Inconclusive results are not listed. Where a structure was tested more than once in an assay, its records may differ in their call. Activity calls are given as the source filed them. Calls come from the whole dose curve; as a rule, active = well fitted inhibition curve with a large enough effect; inconclusive = small, poorly fitted or top-dose-only effect; inactive = flat fitted curve, though single readings scatter.

Test: qHTS for Inhibitors of Plasmodium falciparum (7G8) proliferation (AID 504316); note: nearly all actives have a fitted effect of over 65% in size;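 for activity change, negative = inhibition: 0% = DMSO vehicle and -100% = 0.29 µM artemisinin full kill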
Conditions: P. falciparum 7G8 in erythrocytes, SYBR Green DNA, 72 h; series mostly up to 6.7 µM; activity change, negative = inhibition: at the top concentration
Description: Plasmodium falciparum is a virulent malarial parasite that kills 1-2 million people worldwide each year. Malaria not only inflicts tremendous suffering and morbidity on the human population, but has dramatically influenced the course of civilization with profound sociological and economic implications (Shah, S. 2010). Transmitted by mosquitoes, the sporozoite form of the parasite enters the blood stream to infect hepatocytes, where they become merozoites that infect red blood cells (erythrocytes). Within erythrocytes, merozoites begin a […] cycle of growth and division, after which the parasite is released to infect new red blood cells. Gametocytes, which form within erythrocytes as well, circulate in the bloodstream and are ingested by the mosquito, thereby completing the life cycle (see CDC website). To profile malarial lines for differential chemical responses and to identify inhibitors of malarial growth, an assay that measures P. falciparum growth and replication within erythrocytes was employed. This assay uses a DNA binding fluorescent dye (SYBR Green) to detect parasite DNA following cell lysis. Because mature erythrocytes lack DNA, only Plasmodium-derived DNA is detected. The P. falciparum line cp250, derived from a malarial isolate from Cambodia, (Mu, J., et al. 2010) was added to the panel of lines, Dd2, HB3, 7G8 and GB4 in this study. Laboratory of Assay Development and Screening Technology [ADST] and NIH Chemical Genomics Center [NCGC] Boston University, Chemistry Department, Center for Chemical Methodology and Library Development [CMLD-BU] NIH National Institute of Allergy and Infectious Diseases [NIAID]
ADST Assay Protocol Summary: The 1536-well SYBR Green viability assay was based on the method of Bennett et al (2004) and described previously in 1536-well format (Yuan J., et al. 2009). For screening 3 ul culture medium was dispensed into 1536 well black clear bottom plates (Aurora Biotechnologies) using a Multidrop Combi (Thermo Fisher Scientific Inc.), 23 nL compounds in DMSO were added by a pin transfer (Cleveland, P.H. and Koutz, P.J, 2005) using a pin tool-based delivery system (Kalypsys), and 5 ul of erythrocytes infected with P. falciparum one of five lines (cp250, Dd2, HB3, 7G8 or GB4, 0.3% parasitemia, 2.5% hematocrit final concentration) were added. The plates were incubated at 37C in a humidified incubator in 5% CO2 for 72 h, and 2 ul lysis buffer (20 mM Tris HCl, 10 mM EDTA, 0.16% saponin, 1.6% triton X, 10X SYBR Green I (supplied as 10,000X final concentration by Invitrogen) was added to each well. The plates were mixed for 25 sec with gentle shaking and incubated overnight at room temperature in the dark. The following morning, fluorescence intensity at 485(14) nm excitation and 535(25) nm emission wavelengths was measured on an EnVision (Perkin Elmer) plate reader. Plate reads were normalized relative to the control inhibitor (0.29 uM artemisinin) and vehicle (DMSO) wells present on each plate and then corrected by an algorithm using vehicle-only control plates at the beginning and end of the compound plate stack. References Shah, S. (2010). The Fever: how malaria has ruled humankind for 500,000 years. New York, Sarah Crichton Books. CDC web site, http://www.cdc.gov/malaria/about/biology/index.html Mu, J., Myers, R.A., Jiang, H., Liu, S., Ricklefs, S., Waisberg, M., Chotivanich, K., Wilairatana, P., Krudsood, S., White, N.J., et Plasmodium falciparum genome-wide scans for positive selection, recombination hot spots and resistance to antimalarial drugs Nature Genetics 2010, 42, pp 268-271 Bennett TN, Paguio, M., Gligorijevic, B., Seudieu, C., Kosar, A. D., Davidson, E., and Roepe, P. D. Novel, rapid, and inexpensive cell-based quantification of antimalarial drug efficacy Antimicrobial Agents Chemother. 2004, 48(5): pp 1807-10 Yuan J, Johnson RL, Huang RL, Wichterman J, Jiang HY, Hayton K, Fidock DA, Wellems TE, Inglese J, Austin CP, Su XZ. […]
Potency is the fitted concentration of half-maximal effect.

Activity change, negative = inhibition, inactive:
CC(C)CON=C1C[C@@H](O)[C@@H](O)[C@@H]2[C@H]3C(=O)N(Cc4ccccc4)C(=O)[C@@H]3CC[C@@H]12 -0.723%, COC(=O)N[C@@H](c1cccc(F)c1)[C@]1(C(=O)OC)CCCC1=O -1.45%, C=CCN=C1NC(c2cccc(C(F)(F)F)c2)C(C(=O)OC)=C(C)N1Cc1ccccc1 (stereo not given) -19.6%, CCOC(=O)C(c1ccc(OC)c(OC)c1)C1c2ccccc2C=C(C)N1C(=O)OC (stereo not given) -15.9%, CC=COC(=O)N[C@@H](c1ccccc1)[C@]1(C(=O)OC)CCCC1=O 3.65%, COc1ccc(COC(=O)NN=C2C[C@@H](O)[C@@H](O)[C@@H]3[C@H]4C(=O)N(C5CCCCC5)C(=O)[C@@H]4CC[C@H]23)cc1 -3.62%, CCN(CC)CCCN1C(=O)C2=C(C1=O)C1N(C)c3ccccc3[C@@]13C[C@@H](CO)N(C(=O)CCC(=O)OC)C3=N2 (stereo not given in full) -13.6%, COC(=O)[C@@H]1CC[C@H](C)[C@@H](c2ccc(C)cc2)N1C(=O)c1ccc(C=NO[C@H](C)c2cn([C@@H]3COC[C@@H]3O)nn2)cc1 -10.4%, COC(=O)NC(c1ccccc1)c1c[nH]c2ccccc12 (stereo not given) -11.3%, COc1ccc2c(c1)O[C@@H](c1ccc3c(c1)OCO3)[C@H](OC(=O)Nc1ccc(OC(F)F)cc1)C2=O 6.42%, CC1=C(C)CC(c2ccccc2)C(C(=O)c2ccccc2O)C1 (stereo not given) -0.73%, C=C(C)CCCN1C=C(C(C)=O)C(c2ccccc2)NC1=O (stereo not given) -0.703%, C=CC[C@@]1(C(=O)OC)C=C[C@@H](C)[C@H](c2ccccc2Br)N1C(=O)C(F)(F)F -3.87%, Cc1ccc(C(O)C2=CCCC2=O)cc1 (stereo not given) 5.96%, C=CC[C@@H]1C=C[C@@H](OC(=O)OCC)[C@@H](COC(=O)OCC)O1 3.45%, COC[C@@H](OC(C)=O)[C@H]1OCc2ccccc2[C@H]1C=Cc1ccccc1 -3.23%, COC(=O)N[C@H](C(C(=O)OC)=C(C)NCc1ccccc1)c1ccc(Cl)cc1 -7.76%, CCN1C(=NCc2cc(OC)c(OC)c(OC)c2)NC(c2ccccc2)C(C(=O)OC)=C1C (stereo not given) 5.1%, C(#C[C@@H]1C=C[C@H]2OC(c3ccccc3)OC[C@H]2O1)c1ccccc1 (stereo not given in full) 5.93%, COC(=O)C[C@H]1c2ccccc2[C@@H]2C(=C[C@@H](C)[C@H]3C(=O)NC(=O)[C@H]32)N1C(=O)OC -1.21%, COC(=O)N1C2=C(c3ccccc3[C@@H]1CC(=O)O)[C@@H]1O[C@@H](C2)c2ccccc21 -1.67%, COC(=O)C(C(C)=O)C1c2ccccc2C=C(C)N1C(=O)OC (stereo not given) -6.74%, CC#CCN1C(=O)NC(c2ccccc2)C(C#N)=C1C (stereo not given) 6.48%, CCOC(=O)CN1C(=O)[C@@]2(CC(C)=C[C@@H](COCc3ccccc3)O2)c2ccccc21 -14.8%, COc1cccc([C@@H]2Oc3ccc(Br)cc3C(=O)[C@@H]2OC(=O)N[C@H]2CCCc3ccccc32)c1 -18%, COc1ccc2c(c1)CO[C@H]([C@H](O)CBr)[C@H]2C=Cc1ccccc1 -5.47%, COC(=O)C1=C(C)N(Cc2ccccc2)C(=NCC2CC2)NC1c1ccc(Br)cc1 (stereo not given) -12.5%, CCCNC(=O)OC[C@H]1O[C@H](CCON=C2C[C@@H](O)[C@@H](O)[C@@H]3[C@H]4C(=O)N(CC)C(=O)[C@@H]4CC[C@H]23)C=C[C@H]1Oc1ccc(OC)cc1 -5.57%, CCCNC(=O)OC[C@H]1O[C@H](CCON=CC[C@@H]2C=C[C@H](OC(C)=O)[C@@H](COC(C)=O)O2)C=C[C@H]1Oc1ccc(OC)cc1 -11.7%, CO[C@H](c1ccccc1Br)[C@H](C)C=CCCO -8.33%, CCN1C(=O)[C@@H]2[C@H]3[C@H](O)[C@H](O)CC(=NO[C@@H]4O[C@H](COC(C)=O)[C@@H](OC(C)=O)[C@H](OC(C)=O)[C@@H]4OC(C)=O)[C@@H]3CC[C@H]2C1=O 8.93%

Potency, 1.51 µM (active) and inactive:
COc1ccc(-c2nc(-c3ccccc3)c(NC(C)(C)C)o2)cc1

Potency, inactive:
COCCN1C(=O)N[C@@H](c2ccccc2)[C@H](C(C)=O)[C@H]1C, COC(=O)C1=C(C(=O)OC)[C@@H]2N(C)c3ccccc3[C@@]23C[C@@H](C(=O)OC)N(C(=O)c2cccs2)C3=N1, COC(=O)CCCC1=CC2=C(c3ccccc3)C(=O)C(C)(OC(=O)C3CCCC3)C(=O)C2=CN1Cc1ccco1 (stereo not given), CCN(CC)CCCN1C=C2C(=O)C(C)(OC(=O)C3CCCC3)C(=O)C=C2C=C1c1ccsc1 (stereo not given)

Potency, 1.69 µM (active) and inactive:
CCCCCCCC1=Cc2ccccc2C(CC(C)=O)N1C(=O)OC (stereo not given)

Potency, active:
COc1ccc2c(c1)O[C@@H](c1ccc3c(c1)OCO3)[C@H](OC(=O)Nc1cc(OC)c(OC)c(OC)c1)C2=O 1.69 µM, CC(C)(C)Nc1oc(-c2ccccc2)nc1C=Cc1ccccc1 1.51 µM, CCOC(=O)OC[C@H]1O[C@H](c2ccc(C(C)=O)cc2)C=C[C@H]1Oc1ccc(-c2ccccc2)cc1 1.51 µM
